What all share (set-up): scale not given: direction of the effect not stated beside the values
Experiment [1] addresses Protein translocase subunit SecA (Escherichia coli (strain K12)) (UniProt P10408). The experiment can be described thus: Assay to Identify E. coli SecA ATPase Inhibitors. Format: functional. The conditions noted are these: 30 µM.
Experiment [2] concerns the target T1, Ubiquitin-activating enzyme e1, putative (Leishmania donovani (strain BPK282A1)) (UniProt E9BSI1).
T1 sequence (whole entry): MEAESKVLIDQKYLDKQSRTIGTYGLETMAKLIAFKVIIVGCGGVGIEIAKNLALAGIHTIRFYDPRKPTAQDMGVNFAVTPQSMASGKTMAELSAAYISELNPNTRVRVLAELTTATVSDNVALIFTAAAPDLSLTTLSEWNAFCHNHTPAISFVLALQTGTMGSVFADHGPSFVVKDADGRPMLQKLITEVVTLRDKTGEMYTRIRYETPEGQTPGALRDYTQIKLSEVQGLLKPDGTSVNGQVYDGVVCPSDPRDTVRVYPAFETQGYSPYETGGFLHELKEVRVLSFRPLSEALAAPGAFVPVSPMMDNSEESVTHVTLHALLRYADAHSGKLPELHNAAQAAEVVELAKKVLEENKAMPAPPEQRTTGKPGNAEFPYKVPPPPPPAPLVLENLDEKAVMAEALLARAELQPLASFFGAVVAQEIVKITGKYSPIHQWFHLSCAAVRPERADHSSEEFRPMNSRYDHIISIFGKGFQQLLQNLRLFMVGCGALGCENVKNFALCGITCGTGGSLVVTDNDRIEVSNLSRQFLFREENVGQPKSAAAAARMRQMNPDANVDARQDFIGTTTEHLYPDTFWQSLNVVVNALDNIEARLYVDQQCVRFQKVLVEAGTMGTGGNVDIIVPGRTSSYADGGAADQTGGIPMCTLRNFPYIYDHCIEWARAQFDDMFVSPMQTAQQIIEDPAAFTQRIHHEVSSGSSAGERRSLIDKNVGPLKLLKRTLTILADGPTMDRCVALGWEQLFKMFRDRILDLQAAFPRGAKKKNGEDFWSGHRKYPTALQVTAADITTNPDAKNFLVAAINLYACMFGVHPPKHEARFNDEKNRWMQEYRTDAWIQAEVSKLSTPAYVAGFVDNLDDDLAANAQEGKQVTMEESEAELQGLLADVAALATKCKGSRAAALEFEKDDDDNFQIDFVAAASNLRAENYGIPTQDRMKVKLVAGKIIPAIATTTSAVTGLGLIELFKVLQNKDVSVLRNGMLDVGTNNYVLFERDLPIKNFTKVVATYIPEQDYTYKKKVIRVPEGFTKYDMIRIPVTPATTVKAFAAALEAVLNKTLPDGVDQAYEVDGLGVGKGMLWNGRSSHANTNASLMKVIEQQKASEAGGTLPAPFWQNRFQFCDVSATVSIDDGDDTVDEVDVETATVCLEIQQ
The experiment can be described thus: Leishmania donovani Ubiquitin Activating Enzyme (LdE1). Format: functional. The conditions noted are these: 30 µM.

Experiment [3] concerns the target AMP-activated protein kinase, AMPK (Homo sapiens) (UniProt P54646+O43741+P54619+Q9UGJ0+Q9Y478+Q13131+Q9UGI9). The experiment is described as follows: AMP-dependent Kinase enzyme assay. An in vitro enzyme assay that detects ADP turnover that is directly proportional to AMPK activity. This uses naive AMPK that is activated during the assay with MK-8722. The note with it: 30 µM. In kind it is functional.

Experiment [4] addresses Sialic acid-binding Ig-like lectin 9 (Homo sapiens) (UniProt Q9Y336). The experiment is described as follows: Hs-Siglec9 ALPHAscreen SOP 20170721. The conditions noted are these: 10 µM.
A further experiment relates to Trypanosoma cruzi. The experiment can be described thus: Trypanosoma cruzi phosphomannomutase and mannose-1-phosphate guanylyltransferase assay. In kind it is functional. The note with it: 10 µM.
Experiment [5] deals with T2, Arginase-2, mitochondrial (Homo sapiens) (UniProt P78540).
T2 sequence (whole entry): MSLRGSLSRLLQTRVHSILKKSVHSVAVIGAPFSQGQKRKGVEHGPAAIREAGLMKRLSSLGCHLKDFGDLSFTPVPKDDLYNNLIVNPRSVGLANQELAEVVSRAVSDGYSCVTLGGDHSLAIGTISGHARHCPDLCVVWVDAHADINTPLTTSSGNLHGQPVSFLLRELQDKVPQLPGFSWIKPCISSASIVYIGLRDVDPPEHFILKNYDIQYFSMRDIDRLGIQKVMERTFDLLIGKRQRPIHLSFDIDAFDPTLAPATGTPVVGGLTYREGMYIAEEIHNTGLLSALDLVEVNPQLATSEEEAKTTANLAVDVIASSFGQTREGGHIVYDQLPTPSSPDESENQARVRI
The experiment can be described thus: in vitro enzyme assay to detect the production of urea directly proportional to the activity of Arginase II. Note: in the data most compounds retested in dose-response had high values. Format: functional. The note with it: 33.3 µM.

Experiment [6] concerns the target T3, Proteasome subunit beta (Trypanosoma cruzi) (UniProt O96673).
T3 sequence (whole entry): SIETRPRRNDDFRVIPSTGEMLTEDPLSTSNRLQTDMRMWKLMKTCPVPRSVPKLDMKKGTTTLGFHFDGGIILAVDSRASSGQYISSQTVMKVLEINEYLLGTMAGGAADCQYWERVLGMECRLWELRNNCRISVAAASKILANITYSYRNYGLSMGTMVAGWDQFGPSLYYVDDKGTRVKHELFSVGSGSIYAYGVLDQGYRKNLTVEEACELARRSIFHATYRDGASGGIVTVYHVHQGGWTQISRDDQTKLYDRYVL
The experiment can be described thus: Trypanosoma cruzi proteasome chymotrypsin-like activity (TcProtChymo) assay. Note: in the data most compounds retested in dose-response had high values. The note with it: 9.37 µM. Format: functional.

A further experiment is filed under the species Homo sapiens. The experiment can be described thus: To identify inhibition of the IFN signalling (Jak-Stat) pathway via expression of an eGFP reporter gene under the control of an IFN-stimulated response element (ISRE) containing MxA promoter. In kind it is functional. The conditions noted are these: 30 µM.
For experiment [7], the target named is T4, Tyrosyl-tRNA synthetase, putative (Trypanosoma cruzi (strain CL Brener)) (UniProt Q4DSP6).
T4 sequence (whole entry): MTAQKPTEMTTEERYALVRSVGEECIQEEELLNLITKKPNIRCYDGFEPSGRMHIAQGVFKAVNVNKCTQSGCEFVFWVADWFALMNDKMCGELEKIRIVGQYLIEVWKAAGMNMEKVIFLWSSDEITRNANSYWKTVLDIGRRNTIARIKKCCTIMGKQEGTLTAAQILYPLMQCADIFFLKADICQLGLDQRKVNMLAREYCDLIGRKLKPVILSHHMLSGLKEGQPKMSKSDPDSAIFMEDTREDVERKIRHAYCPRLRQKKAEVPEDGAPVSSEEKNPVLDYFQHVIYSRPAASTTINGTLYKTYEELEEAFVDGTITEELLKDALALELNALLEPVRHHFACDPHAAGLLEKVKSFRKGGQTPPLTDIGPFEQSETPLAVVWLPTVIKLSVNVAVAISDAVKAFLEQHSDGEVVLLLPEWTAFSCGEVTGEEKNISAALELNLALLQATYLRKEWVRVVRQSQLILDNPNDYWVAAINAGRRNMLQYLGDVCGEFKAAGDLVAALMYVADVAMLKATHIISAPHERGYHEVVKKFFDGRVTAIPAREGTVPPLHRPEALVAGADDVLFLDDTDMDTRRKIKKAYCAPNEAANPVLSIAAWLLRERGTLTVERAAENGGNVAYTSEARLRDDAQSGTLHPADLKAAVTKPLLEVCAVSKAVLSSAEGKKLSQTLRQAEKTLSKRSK
The experiment is described as follows: Trypanosoma cruzi tyrosyl tRNA synthetase (TcYRS) _High Tyrosine SOP. Note: in the data most compounds retested in dose-response had high values. Format: functional. The note with it: 30 µM.

Experiment [8] deals with T4, Tyrosyl-tRNA synthetase, putative (Trypanosoma cruzi (strain CL Brener)). The experiment can be described thus: Trypanosoma cruzi tyrosyl tRNA synthetase (TcYRS) SOP. The conditions noted are these: 30 µM. Format: functional.
In experiment [9] the target is Chromo domain-containing protein 1 (Saccharomyces cerevisiae (strain ATCC 204508 / S288c) (Baker's yeast)) (UniProt P32657). The experiment can be described thus: ScCHD-1 Enzyme Inhibition Assay. Note: in the data most compounds retested in dose-response had high values. Format: functional. The conditions noted are these: 30 µM.
Chain of Chromo domain-containing protein 1 (Saccharomyces cerevisiae (strain ATCC 204508 / S288c) (Baker's yeast)) (P32657 whole entry, the tested form may be a part): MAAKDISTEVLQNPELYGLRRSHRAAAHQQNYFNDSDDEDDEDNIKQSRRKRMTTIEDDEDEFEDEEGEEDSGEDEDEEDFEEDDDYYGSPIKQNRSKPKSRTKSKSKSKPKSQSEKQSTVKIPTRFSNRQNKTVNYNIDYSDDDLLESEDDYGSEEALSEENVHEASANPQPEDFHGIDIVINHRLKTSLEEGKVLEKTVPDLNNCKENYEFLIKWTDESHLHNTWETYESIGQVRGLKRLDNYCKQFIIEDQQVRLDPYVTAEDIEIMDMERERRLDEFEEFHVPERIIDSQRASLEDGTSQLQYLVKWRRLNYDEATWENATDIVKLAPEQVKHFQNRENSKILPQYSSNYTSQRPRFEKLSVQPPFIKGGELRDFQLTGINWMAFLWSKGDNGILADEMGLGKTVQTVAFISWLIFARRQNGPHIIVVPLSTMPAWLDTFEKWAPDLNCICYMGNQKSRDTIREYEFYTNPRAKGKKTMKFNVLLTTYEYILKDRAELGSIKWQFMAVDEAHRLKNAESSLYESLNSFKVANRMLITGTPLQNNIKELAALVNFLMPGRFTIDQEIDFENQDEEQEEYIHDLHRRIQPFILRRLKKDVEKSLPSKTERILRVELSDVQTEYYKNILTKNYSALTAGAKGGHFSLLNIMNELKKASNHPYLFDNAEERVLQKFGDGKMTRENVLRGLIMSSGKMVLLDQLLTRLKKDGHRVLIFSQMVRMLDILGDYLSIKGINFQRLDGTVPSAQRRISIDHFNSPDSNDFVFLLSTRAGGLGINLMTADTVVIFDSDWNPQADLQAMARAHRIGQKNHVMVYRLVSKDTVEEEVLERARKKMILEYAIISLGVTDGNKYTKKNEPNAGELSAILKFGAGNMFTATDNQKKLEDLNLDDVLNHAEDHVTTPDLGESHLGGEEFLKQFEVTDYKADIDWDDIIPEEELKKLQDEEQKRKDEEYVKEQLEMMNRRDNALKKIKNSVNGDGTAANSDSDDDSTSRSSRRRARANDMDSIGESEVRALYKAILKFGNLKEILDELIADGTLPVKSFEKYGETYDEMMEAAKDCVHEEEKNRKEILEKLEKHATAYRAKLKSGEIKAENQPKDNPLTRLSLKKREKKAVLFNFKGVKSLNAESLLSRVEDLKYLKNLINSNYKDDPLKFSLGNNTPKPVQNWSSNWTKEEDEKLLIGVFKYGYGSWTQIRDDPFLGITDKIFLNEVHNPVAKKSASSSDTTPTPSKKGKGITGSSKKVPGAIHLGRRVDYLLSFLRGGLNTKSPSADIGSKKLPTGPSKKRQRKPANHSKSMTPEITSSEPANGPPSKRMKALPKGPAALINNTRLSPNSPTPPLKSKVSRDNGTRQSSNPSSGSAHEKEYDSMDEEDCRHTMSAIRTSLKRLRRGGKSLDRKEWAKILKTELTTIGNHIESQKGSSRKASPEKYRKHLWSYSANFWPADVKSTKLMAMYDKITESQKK

For some of these results: Potency and affinity values are given separately.

Chain of Sialic acid-binding Ig-like lectin 9 (Homo sapiens) (Q9Y336 whole entry): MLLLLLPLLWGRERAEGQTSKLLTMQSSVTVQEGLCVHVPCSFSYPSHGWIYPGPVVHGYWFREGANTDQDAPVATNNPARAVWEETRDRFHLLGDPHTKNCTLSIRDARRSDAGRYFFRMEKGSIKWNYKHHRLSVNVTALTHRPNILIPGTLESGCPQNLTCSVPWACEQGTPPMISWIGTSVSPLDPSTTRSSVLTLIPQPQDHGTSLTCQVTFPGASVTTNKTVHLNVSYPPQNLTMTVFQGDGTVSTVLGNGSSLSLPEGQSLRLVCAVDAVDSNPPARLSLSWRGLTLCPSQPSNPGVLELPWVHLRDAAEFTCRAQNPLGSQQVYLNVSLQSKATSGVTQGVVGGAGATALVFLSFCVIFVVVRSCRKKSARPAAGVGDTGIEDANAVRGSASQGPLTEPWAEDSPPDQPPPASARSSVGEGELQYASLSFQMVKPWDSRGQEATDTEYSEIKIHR
Chain of Protein translocase subunit SecA (Escherichia coli (strain K12)) (P10408 whole entry): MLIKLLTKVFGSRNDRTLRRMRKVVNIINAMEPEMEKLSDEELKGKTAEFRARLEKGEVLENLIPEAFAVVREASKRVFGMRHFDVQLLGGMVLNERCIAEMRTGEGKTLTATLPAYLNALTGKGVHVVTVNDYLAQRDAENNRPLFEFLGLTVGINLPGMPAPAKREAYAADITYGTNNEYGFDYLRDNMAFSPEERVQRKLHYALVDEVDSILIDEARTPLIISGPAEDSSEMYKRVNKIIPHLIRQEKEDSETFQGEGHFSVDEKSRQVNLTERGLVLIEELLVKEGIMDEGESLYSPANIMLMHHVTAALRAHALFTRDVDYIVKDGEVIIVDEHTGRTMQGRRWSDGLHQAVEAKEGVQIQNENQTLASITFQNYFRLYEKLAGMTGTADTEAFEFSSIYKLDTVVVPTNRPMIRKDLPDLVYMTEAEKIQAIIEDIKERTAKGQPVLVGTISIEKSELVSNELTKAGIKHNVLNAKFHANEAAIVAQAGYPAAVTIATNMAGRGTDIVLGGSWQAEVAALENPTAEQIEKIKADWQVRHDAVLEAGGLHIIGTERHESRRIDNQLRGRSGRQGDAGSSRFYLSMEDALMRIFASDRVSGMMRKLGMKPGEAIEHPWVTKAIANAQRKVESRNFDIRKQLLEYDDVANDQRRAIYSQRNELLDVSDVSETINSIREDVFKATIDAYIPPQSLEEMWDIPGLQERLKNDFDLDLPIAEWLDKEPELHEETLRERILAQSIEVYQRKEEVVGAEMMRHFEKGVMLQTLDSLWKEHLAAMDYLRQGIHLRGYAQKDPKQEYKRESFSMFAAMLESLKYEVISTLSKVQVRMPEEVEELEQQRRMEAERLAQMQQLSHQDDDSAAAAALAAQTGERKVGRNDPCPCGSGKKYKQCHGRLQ

Consider `Cc1ccc(C(=O)NCCCN2CCOCC2)c(Cl)c1`, for which the Percent Effect in experiment [1] was -2.82%; in experiment [2], 2.6%; in [3], 2.57%; in experiment [4], 5.34%; in the experiment on Trypanosoma cruzi, 6.79%; in [5], -2.76%. Besides, the Percent Effect in experiment [6] was 4.33%; in the experiment filed under Homo sapiens it was 18.2%; in [7], 3.23%; in experiment [8] it was 11.1%; in [9] it was 108%.
For `Cc1noc([C@@H]2C[C@H]3OCC[C@H]3N(S(C)(=O)=O)C2)n1`, the Percent Effect is -1.89% in experiment [1]; 11% in experiment [2]; -9.13% in [3]; 8.3% in [4]; 4.37% with Trypanosoma cruzi; -1.6% in experiment [5]. Moreover, the Percent Effect in experiment [6] was 9.5%; in the experiment filed under Homo sapiens, 1.34%; in experiment [7], 6.25%; in [8], 8.64%; in experiment [9], -4.65%.
On to `CC(C)C1CN(c2ncc(F)cn2)CCC(=O)N1Cc1ccc(F)cc1` (stereo unspecified), for which the Percent Effect in [1] was -2.05%; in experiment [2], 12.5%; in [3] it was -4.48%; in experiment [4], 14.3%; in the experiment with Trypanosoma cruzi, 6.51%; in experiment [5], 8.83%. Moreover, the Percent Effect in [6] is 13.3%; in the experiment filed under Homo sapiens, -7.42%; in [7], 9.47%; in experiment [8], 15.4%; in experiment [9] it was -4.54%.
Regarding `CN(C)Cc1ccnc(C2CCCN2Cc2cc[nH]n2)n1` (stereo unspecified), the Percent Effect in experiment [1] is -6.5%; in experiment [2], -6.76%; in experiment [3], 10.3%; in experiment [4], -1.81%; with Trypanosoma cruzi it was -1.78%; in experiment [5], -1.16%. For the same compound, the Percent Effect was 6.08% in experiment [6]; -0.845% in the experiment listed under Homo sapiens; 3.23% in [7]; 3.9% in experiment [8]; 1.51% in experiment [9].
On to `CCn1ncnc1C(C)NC(=O)C1CCN(C(=O)COC)CC1` (stereo unspecified), for which the Percent Effect is -7.01% in experiment [1]; 8.11% in experiment [2]; -1.09% in experiment [3]; 0.673% in experiment [4]; -0.489% in the experiment on Trypanosoma cruzi; 4.22% in experiment [5]. Moreover, the Percent Effect was 9.19% in experiment [6]; 1.26% in the experiment filed under Homo sapiens; 10.8% in experiment [7]; 18.5% in [8]; -2.43% in experiment [9].
As for `c1cnnc(NCC2CN(Cc3cccc4c3OCCO4)CCO2)c1` (stereo unspecified), the Percent Effect was -3.5% in [1]; 5.2% in experiment [2]; 2.26% in [3]; 4.61% in experiment [4]; 9.55% in the experiment on Trypanosoma cruzi; -2.13% in experiment [5]. Besides, the Percent Effect in experiment [6] was 1.18%; in the experiment filed under Homo sapiens, 18.6%; in experiment [7], 10.7%; in experiment [8], 24.4%; in experiment [9], -7.39%.
Consider `Fc1ccc2[nH]c(C3CCCN3CCc3ccccn3)nc2c1` (stereo unspecified), for which the Percent Effect in [1] is -0.354%; in [2], 8.22%; in [3], -4.31%; in experiment [4], 9.65%; in the experiment with Trypanosoma cruzi, 1.98%; in experiment [5] it was -1.2%. For the same compound, the Percent Effect is 18.6% in [6]; -28.3% in the experiment filed under Homo sapiens; 13.5% in experiment [7]; 23.5% in experiment [8]; 2.89% in experiment [9].
Take `O=C(NCC1CC1)[C@H]1CC[C@@H]2[C@@H](CCN2Cc2ccoc2)O1`: the Percent Effect in experiment [1] was -9.56%; in [2] it was 16.2%; in experiment [3], -3.1%; in [4], 26%; in the experiment on Trypanosoma cruzi it was 4.99%; in experiment [5], 3.23%. Also, the Percent Effect is 4.72% in experiment [6]; -7.7% in the experiment listed under Homo sapiens; 4.3% in [7]; 6.17% in experiment [8]; -12.2% in experiment [9].
On to `O=C1CC2(CCN(CC3CCOC3)CC2)CN1Cc1cc(F)cc(F)c1` (stereo unspecified), for which the Percent Effect in experiment [1] is -5.41%; in [2], 12.5%; in experiment [3], -5.76%; in experiment [4], 26.3%; in the experiment with Trypanosoma cruzi, 4.37%; in [5] it was 16.3%. Further, the Percent Effect in experiment [6] was 9.65%; in the experiment filed under Homo sapiens, -12.9%; in [7], 2.1%; in experiment [8], 10.3%; in experiment [9], -4.1%.
With `Cc1nc(N2CCOCC2)nc2c1CN(C(=O)Cc1ccccn1)CC2`, the Percent Effect in experiment [1] is 1.23%; in experiment [2], 0%; in experiment [3] it was 3.27%; in experiment [4] it was 5.25%; in the experiment with Trypanosoma cruzi, 0.688%; in experiment [5] it was 4.14%. Also, the Percent Effect is 2.66% in experiment [6]; -4.9% in the experiment filed under Homo sapiens; 3.23% in [7]; -1.24% in experiment [8]; 0.916% in experiment [9].
As to `Cc1ccc(C#N)c(N2CCC(c3nccn3CCN(C)C)CC2)n1`, the Percent Effect in experiment [1] was -4.49%; in experiment [2], 2.67%; in experiment [3], 1.54%; in experiment [4], 4.68%; with Trypanosoma cruzi, -3.6%; in [5] it was -2.08%. Also, the Percent Effect in [6] was 11.7%; in the experiment listed under Homo sapiens, 12.9%; in experiment [7], 7.1%; in experiment [8], 11.1%; in experiment [9] it was -8.91%.

These data come from ChEMBL document CHEMBL3988442, “University of Dundee, Small-Polar-MMV Screening Library” (2021).
